Where “and” joins values, the source holds several entries; their conditions need not be identical. Identical values can stand only once. Results filed as inconclusive are left out. Calls of active or inactive are those of the source. Unless noted, the call rests on the fitted dose curve; in most records, active means well fitted curve in the direction sought with a large enough effect in the repeat runs; inconclusive means weak or mixed curves; inactive means no such curve, though single readings can be large; an effect the other way counts as inactive or inconclusive.

The nature of test [1]: qHTS assay to identify small molecule that activate the aryl hydrocarbon receptor (AhR) signaling pathway - cell viability counter screen (AID 743086). Further: nearly all actives have a fitted effect of over 45% in size. Further: potency means the concentration at half of the fitted maximal effect. Put shortly: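 Cytotoxicity counter screen: CellTiter-Fluor signal (30 min, 37 C) in 4000 HepG2 cells/well carrying the DRE-luciferase reporter, following 24 h compound exposure at 37 C.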
(qHTS replaces the single test concentration by a dilution series.)

Test [2] deals with Peroxisome proliferator-activated receptor gamma (Homo sapiens) (UniProt P37231). The experiment in a line: qHTS assay to identify small molecule agonists of the peroxisome proliferator-activated receptor gamma (PPARg) signaling pathway (AID 743094; active means well fitted activation curve with a large enough effect in the signal ratio in the repeat runs, not every such curve was filed as active; the % refers to the signal ratio). The method, boiled down:
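Compounds dissolved in DMSO were added to PPARg UAS-bla HEK293H cells for 17 h at 37C, and reporter expression was quantified by fluorescence intensity after 1 h with LiveBLAzer B/G FRET substrate.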

Test [3] is described as follows: qHTS assay to identify small molecule antagonists of the peroxisome proliferator-activated receptor gamma (PPARg) signaling pathway - cell viability counter screen (AID 743194). Further: nearly all actives have a fitted effect of over 55% in size. Further: potency means the concentration at half of the fitted maximal effect. Put shortly:
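Viability was measured as CellTiter-Glo luminescence in GeneBLAzer PPARg UAS-bla HEK293H cells. These cells had been exposed 17 h at 37 C to compounds together with rosiglitazone at 50 nM final, with the beta-lactamase readout taken in the same wells.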

Test [4] in a line: qHTS assay for small molecule agonists of the antioxidant response element (ARE) signaling pathway (AID 743202; active means well fitted activation curve with a large enough effect in the signal ratio in the repeat runs, not every such curve was filed as active; the % refers to the signal ratio; further: potency means the concentration at half of the fitted maximal effect). Put shortly:
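Quantitative high-throughput format in HepG2 cells bearing an integrated ARE-beta-lactamase reporter. Compound exposure lasted 16 h at 37 C, and fluorescence was read 2 h after adding LiveBLAzer B/G substrate at room temperature.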

The nature of test [5]: qHTS assay for small molecule agonists of the antioxidant response element (ARE) signaling pathway - cell viability counter screen (AID 743203; calls by dose curve; further: nearly all actives have a fitted effect of over 55% in size; further: potency means the concentration at half of the fitted maximal effect). The method, boiled down:
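Following 16 hrs of compound treatment at 37C, HepG2 cells with an ARE-controlled beta-lactamase gene were lysed with CellTiter-Glo. Luminescence was read after 30 min at room temperature.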

Test [6] in a line: qHTS assay for small molecule activators of the heat shock response signaling pathway - cell viability counter screen (AID 743209). Further: nearly all actives have a fitted effect of over 50% in size. The method, boiled down:
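Readout: CellTiter-Glo luminescence, 30 min at room temperature. System: HSE-bla HeLa cells, 1500/well, plated overnight. Treatment: compounds in DMSO, 5 h at 37 C.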

The nature of test [7]: qHTS assay for small molecule activators of the heat shock response signaling pathway (AID 743210; active means well fitted activation curve with a large enough effect in the signal ratio in the repeat runs, with a control signal flat, not every such curve was filed as active; the % refers to the signal ratio; further: potency means the concentration at half of the fitted maximal effect;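 on activation: HeLa cells with beta-lactamase reporter driven by heat shock elements; series mostly up to about 63 µM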). Put shortly: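 HeLa HSE-bla cells, overnight plating; cpd in DMSO 5 h, 37 C; LiveBLAzer B/G FRET substrate 2.5 h RT; fluorescence intensity read.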
Test [8] in a line: qHTS assay to identify small molecule agonists of the peroxisome proliferator-activated receptor delta (PPARd) signaling pathway - cell viability counter screen (AID 743211). Further: nearly all actives have a fitted effect of over 55% in size. Further: potency means the concentration at half of the fitted maximal effect. The method, boiled down: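 PPARd-bla HEK293H cells (UAS-beta-lactamase reporter) were treated with compounds for 17 h at 37 C. Viability was then read in the same wells by CellTiter-Glo luminescence after 30 min at room temperature.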

For test [9], the target named is Peroxisome proliferator-activated receptor delta (Homo sapiens) (UniProt Q03181). The experiment in a line: qHTS assay to identify small molecule agonists of the peroxisome proliferator-activated receptor delta (PPARd) signaling pathway (AID 743212; calls by dose curve). The method, boiled down: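 HEK293H PPARd-bla cells; 5 h preincubation 37 C/5% CO2; compound (DMSO) 37 C; LiveBLAzer B/G FRET substrate 2 h RT; fluorescence intensity.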
Chain of Peroxisome proliferator-activated receptor delta (Homo sapiens) (Q03181 whole entry, looked up): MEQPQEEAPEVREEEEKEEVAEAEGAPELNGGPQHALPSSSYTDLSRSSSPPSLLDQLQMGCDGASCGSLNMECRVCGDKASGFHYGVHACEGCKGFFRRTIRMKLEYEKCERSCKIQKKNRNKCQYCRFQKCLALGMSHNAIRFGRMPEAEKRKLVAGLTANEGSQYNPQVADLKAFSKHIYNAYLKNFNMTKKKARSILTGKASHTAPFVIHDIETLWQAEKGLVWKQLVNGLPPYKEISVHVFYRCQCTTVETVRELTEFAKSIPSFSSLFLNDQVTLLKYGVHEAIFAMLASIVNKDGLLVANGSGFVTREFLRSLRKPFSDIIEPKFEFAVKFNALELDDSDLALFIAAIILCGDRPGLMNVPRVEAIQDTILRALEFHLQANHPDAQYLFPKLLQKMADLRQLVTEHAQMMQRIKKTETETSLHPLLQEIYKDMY

A short description of test [10]: qHTS assay to identify small molecule antagonists of the peroxisome proliferator-activated receptor delta (PPARd) signaling pathway - cell viability counter screen (AID 743213). Further: nearly all actives have a fitted effect of over 50% in size. Further: potency means the concentration at half of the fitted maximal effect. Put shortly:
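Agonist-stimulated (L165041, 300 nM final) HEK293H PPARd UAS-bla cells are exposed to compounds for 17 h at 37 C, and ATP-based luminescence (CellTiter-Glo) from the same wells reports cytotoxicity.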

Test [11] concerns the target Peroxisome proliferator-activated receptor delta (Homo sapiens) (UniProt Q03181). Nature of the test: qHTS assay to identify small molecule antagonists of the peroxisome proliferator-activated receptor delta (PPARd) signaling pathway (AID 743215; active means well fitted inhibition curve with a large enough effect in the signal ratio in the repeat runs, not every such curve was filed as active; the % refers to the signal ratio; further: series mostly up to about 62 µM). The method, boiled down:
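HEK293H UAS-bla, PPARd; agonist L165041 300 nM final with cpd in DMSO; 37 C 17 h; FRET substrate, RT 2 h; fluorescence intensity.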

A short description of test [12]: qHTS assay to identify small molecule agonists of the farnesoid-X-receptor (FXR) signaling pathway - cell viability counter screen (AID 743218). Further: nearly all actives have a fitted effect of over 45% in size. Further: potency means the concentration at half of the fitted maximal effect. Put shortly: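 Parallel cytotoxicity test: compound-treated (16 h, 37 C) HEK 293T FXR-bla reporter cells were lysed with CellTiter-Glo and luminescence recorded.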
The nature of test [13]: qHTS assay to identify small molecule antagonists of the farnesoid-X-receptor (FXR) signaling pathway - cell viability counter screen (AID 743221; active means well fitted cell-killing curve with a large enough effect in the repeat runs, not every such curve was filed as active; further: nearly all actives have a fitted effect of over 50% in size). The method, boiled down: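 FXR-UAS-bla HEK 293T cells were treated with test compounds plus chenodeoxycholic acid (50 uM final) for 16 h at 37 C. Cell viability in the same wells was then read as CellTiter-Glo luminescence after 30 min at room temperature.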

The target of test [14] is Vitamin D3 receptor (Homo sapiens) (UniProt P11473). Nature of the test: qHTS assay to identify small molecule agonists of the vitamin D receptor (VDR) signaling pathway (AID 743222; calls by dose curve). The method, boiled down:
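In VDR-bla cells, compound-induced beta-lactamase expression is quantified by FRET substrate fluorescence. Treatment lasts 16 h at 37C; substrate develops 2 h at room temperature.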

For test [15] the target is unchanged. The experiment in a line: qHTS assay to identify small molecule antagonists of the vitamin D receptor (VDR) signaling pathway (AID 743223; active means well fitted inhibition curve with a large enough effect in the signal ratio in the repeat runs, not every such curve was filed as active; the % refers to the signal ratio). The method, boiled down: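 VDR-bla cells were plated, incubated 4 h at 37C, then given compound and 1alpha,25-dihydroxyvitamin D3 (3 nM final). After 16 h at 37C, LiveBLAzer B/G FRET substrate was added for 2 h at room temperature and fluorescence read.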

The nature of test [16]: qHTS assay to identify small molecule agonists of the vitamin D receptor (VDR) signaling pathway - cell viability counter screen (AID 743224). Further: nearly all actives have a fitted effect of over 50% in size. Further: potency means the concentration at half of the fitted maximal effect. Put shortly: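 Plated VDR-bla cells (4 h, 37C) received compound, incubated 16 h, then LiveBLAzer substrate 2 h RT; CellTiter-Glo added afterwards, luminescence read at 30 min.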
Test [17] addresses Aryl hydrocarbon receptor (Homo sapiens) (UniProt P35869). The experiment in a line: qHTS assay to identify small molecule that activate the aryl hydrocarbon receptor (AhR) signaling pathway (AID 743085). Further: nearly all actives have a fitted effect of over 15% in size. Further: potency means the concentration at half of the fitted maximal effect.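 On activation: HG2L7.5c1 human HepG2 liver cells with stably integrated DRE-driven firefly reporter; series mostly up to about 70 µM.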 Put shortly: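 HepG2 cells (HG2L7.5c1) stably carrying a firefly luciferase reporter driven by 20 dioxin responsive elements were exposed to compound for 24 h at 37C after a 5 h settling period; luminescence rise (ONE-Glo) indicated activation.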

Test [18] deals with Peroxisome proliferator-activated receptor gamma (Homo sapiens) (UniProt P37231). Nature of the test: qHTS assay to identify small molecule antagonists of the peroxisome proliferator-activated receptor gamma (PPARg) signaling pathway (AID 743191; calls by dose curve; further: nearly all actives have a fitted effect of over 30% in size; further: potency means the concentration at half of the fitted maximal effect). The method, boiled down: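 Beta-lactamase reporter under UAS control in HEK293H PPARg-bla cells; compound treatment 17 h at 37C. Read-out: fluorescence intensity after 1 h room-temperature incubation with LiveBLAzer B/G FRET substrate.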
Chain of Peroxisome proliferator-activated receptor gamma (Homo sapiens) (P37231 whole entry, looked up): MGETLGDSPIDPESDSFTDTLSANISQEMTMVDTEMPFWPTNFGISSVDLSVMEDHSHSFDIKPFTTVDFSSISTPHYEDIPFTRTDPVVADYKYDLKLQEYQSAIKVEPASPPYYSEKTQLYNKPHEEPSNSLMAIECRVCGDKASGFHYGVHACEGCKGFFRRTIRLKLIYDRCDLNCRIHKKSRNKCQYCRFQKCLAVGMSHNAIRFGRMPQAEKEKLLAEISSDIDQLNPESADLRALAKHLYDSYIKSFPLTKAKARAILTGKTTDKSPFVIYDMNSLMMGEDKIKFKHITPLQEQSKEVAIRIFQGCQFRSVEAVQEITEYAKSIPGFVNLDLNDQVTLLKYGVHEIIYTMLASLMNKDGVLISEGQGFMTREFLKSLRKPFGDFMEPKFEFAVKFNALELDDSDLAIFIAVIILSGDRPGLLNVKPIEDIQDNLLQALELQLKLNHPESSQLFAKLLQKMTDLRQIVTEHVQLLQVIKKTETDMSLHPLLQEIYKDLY

Test [19] concerns the target Bile acid receptor (Homo sapiens) (UniProt Q96RI1). The experiment in a line: qHTS assay to identify small molecule antagonists of the farnesoid-X-receptor (FXR) signaling pathway (AID 743217; active means well fitted inhibition curve with a large enough effect in the signal ratio in the repeat runs, not every such curve was filed as active; the % refers to the signal ratio). Put shortly:
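GeneBLAzer FXR-UAS-bla HEK 293T, CDCA-stimulated (50 uM final). Compound treatment 16 h, 37 °C. Detection: beta-lactamase cleavage of B/G FRET substrate, fluorescence.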

For test [20] the target is unchanged. The experiment in a line: qHTS assay to identify small molecule agonists of the farnesoid-X-receptor (FXR) signaling pathway (AID 743220; active means well fitted activation curve with a large enough effect in the signal ratio in the repeat runs, not every such curve was filed as active; the % refers to the signal ratio). Put shortly:
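Beta-lactamase reporter under UAS control in GeneBLAzer FXR HEK 293T cells (5000/well) measured with LiveBLAzer FRET substrate after 2 h at room temperature. Compound exposure lasted 16 h at 37C.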

Chain of Vitamin D3 receptor (Homo sapiens) (P11473 whole entry, looked up): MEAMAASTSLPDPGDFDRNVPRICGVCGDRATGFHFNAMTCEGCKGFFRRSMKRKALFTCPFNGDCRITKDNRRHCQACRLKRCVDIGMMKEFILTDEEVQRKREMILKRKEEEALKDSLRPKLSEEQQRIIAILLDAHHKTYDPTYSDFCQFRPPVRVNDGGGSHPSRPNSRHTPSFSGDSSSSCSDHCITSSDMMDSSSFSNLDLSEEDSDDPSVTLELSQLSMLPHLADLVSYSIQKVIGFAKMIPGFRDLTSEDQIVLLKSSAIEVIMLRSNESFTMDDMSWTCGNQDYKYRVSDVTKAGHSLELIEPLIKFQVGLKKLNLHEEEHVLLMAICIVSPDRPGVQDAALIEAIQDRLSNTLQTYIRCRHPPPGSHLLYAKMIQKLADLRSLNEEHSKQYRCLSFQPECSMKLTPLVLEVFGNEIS
Chain of Aryl hydrocarbon receptor (Homo sapiens) (P35869 whole entry, looked up): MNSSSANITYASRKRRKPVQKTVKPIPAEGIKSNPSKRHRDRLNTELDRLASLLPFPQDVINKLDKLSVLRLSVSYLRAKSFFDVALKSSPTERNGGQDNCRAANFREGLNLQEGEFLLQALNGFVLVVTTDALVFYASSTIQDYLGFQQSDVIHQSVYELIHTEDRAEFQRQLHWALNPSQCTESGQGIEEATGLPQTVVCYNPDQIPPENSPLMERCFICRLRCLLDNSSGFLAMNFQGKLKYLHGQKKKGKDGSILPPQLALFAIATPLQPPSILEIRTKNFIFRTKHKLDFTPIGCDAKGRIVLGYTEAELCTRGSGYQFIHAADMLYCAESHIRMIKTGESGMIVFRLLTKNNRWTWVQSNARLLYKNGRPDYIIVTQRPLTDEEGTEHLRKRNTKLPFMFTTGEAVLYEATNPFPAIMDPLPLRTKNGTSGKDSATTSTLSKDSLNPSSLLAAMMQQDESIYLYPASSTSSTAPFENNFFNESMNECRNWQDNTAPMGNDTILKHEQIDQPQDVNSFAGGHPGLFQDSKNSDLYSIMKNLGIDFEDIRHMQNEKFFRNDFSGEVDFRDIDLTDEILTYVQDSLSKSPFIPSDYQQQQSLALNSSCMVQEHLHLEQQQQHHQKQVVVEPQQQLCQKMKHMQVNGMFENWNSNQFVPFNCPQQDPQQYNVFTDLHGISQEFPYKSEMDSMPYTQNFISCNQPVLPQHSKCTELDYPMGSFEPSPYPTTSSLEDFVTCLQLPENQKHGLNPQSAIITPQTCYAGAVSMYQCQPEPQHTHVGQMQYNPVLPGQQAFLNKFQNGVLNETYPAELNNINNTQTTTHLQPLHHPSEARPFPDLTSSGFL
Chain of Bile acid receptor (Homo sapiens) (Q96RI1 whole entry, looked up): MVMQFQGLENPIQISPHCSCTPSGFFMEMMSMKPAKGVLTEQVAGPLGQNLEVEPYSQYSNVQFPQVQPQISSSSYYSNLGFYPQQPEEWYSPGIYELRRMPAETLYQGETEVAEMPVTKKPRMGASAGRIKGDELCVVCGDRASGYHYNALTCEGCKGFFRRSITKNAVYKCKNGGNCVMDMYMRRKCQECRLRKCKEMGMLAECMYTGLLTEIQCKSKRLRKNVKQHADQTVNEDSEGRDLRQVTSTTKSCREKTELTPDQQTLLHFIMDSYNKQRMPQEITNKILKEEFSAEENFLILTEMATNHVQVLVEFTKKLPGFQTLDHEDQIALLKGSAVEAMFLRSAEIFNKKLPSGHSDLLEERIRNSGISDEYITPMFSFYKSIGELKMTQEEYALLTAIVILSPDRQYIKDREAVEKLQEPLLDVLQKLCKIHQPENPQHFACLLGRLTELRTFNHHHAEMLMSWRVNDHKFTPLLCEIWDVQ

Take `CC(=O)Nc1cc(S(=O)(=O)O)cc2cc(S(=O)(=O)O)c(N=Nc3ccccc3)c(O)c12`: the Potency in test [1] was 19.3 µM (active). In addition, the Potency entry in test [2], in [3], in test [4], in [5], in [6] and in test [7] was “inactive” in each case. Further, the Potency entry in test [8], in [9], in test [10], in test [11], in [12] and in test [13] was “inactive” in each case. Also, the Potency result in test [14], in test [15] and in test [16] was “inactive” each time.

Regarding `c1csc(SSc2cccs2)c1`, the Potency result in test [17], in test [18], in [3], in test [4], in test [5] and in test [10] was “inactive” each time. Further, the Potency entry in [11], in test [12], in test [14], in test [15] and in test [16] was “inactive” throughout.

As to `C[C@@H](O)[C@H]1C(=O)N2C(C(=O)O)=C([C@H]3CCCO3)S[C@H]12`, the Potency entry in test [1], in test [2], in [18], in test [3], in test [5] and in test [6] was “inactive” in each case. The Potency entry in [8], in [10], in test [11], in test [19], in test [12] and in [20] was “inactive” each time. Besides, the Potency entry in [13] was “inactive”.

For the compound `CN1CCCC(CC2c3ccccc3Sc3ccccc32)C1` (configuration not stated), the Potency result in [17], in test [6], in test [7] and in test [20] was “inactive” throughout. Moreover, the Potency in test [18] is 10.6 µM (active); in test [3], 16.8 µM (active); in [8] it was 29.8 µM (active); in test [10] it was 26.6 µM (active); in test [12], 13.3 µM (active); in test [16], 26.6 µM (active).

Regarding `Clc1ccc(Nc2nnc(Cc3ccncc3)c3ccccc23)cc1`, the Potency was 1.5 µM (active) and 841 nM (active) in test [17]; 21.1 µM (active) in test [4]. In addition, the Potency entry in [6], in test [7], in test [8], in test [10], in test [20] and in test [14] was “inactive” in each case. Moreover, in test [15], the Potency result was “inactive”.

With `COc1ccccc1NC(=O)c1cc2ccccc2cc1O`, the Potency in test [17] is 3.06 µM (active); in test [3] it was 17.4 µM (active); in [7], 50.9 µM (active); in [10], 43.6 µM (active); in [16] it was 21.9 µM (active).

Take `O=C1c2ccccc2C(=O)N1CCc1noc(-c2ccc(CN3CCCCCC3)s2)n1`: the Potency in test [17] and in test [4] was 6.29 µM (active) in each case. Further, the Potency entry in test [3], in test [5], in test [6], in test [8], in [9] and in test [10] was “inactive” each time. Besides, the Potency entry in test [19], in test [12] and in test [13] was “inactive” each time.

Consider `C=C1CCC2CC1C2(C)C` (configuration not stated), for which the Potency entry in test [1], in [2], in test [3], in test [4], in [5] and in test [7] was “inactive” in each case. The Potency result in test [8], in [9], in [12], in test [13], in test [14] and in test [15] was “inactive” throughout. Besides, the Potency result in test [16] was “inactive”.

Take `CN1C[C@H](C(=O)N[C@]2(C)O[C@@]3(O)[C@@H]4CCCN4C(=O)[C@H](Cc4ccccc4)N3C2=O)C[C@@H]2c3cccc4[nH]cc(c34)C[C@H]21`: the Potency result in test [17], in test [6] and in test [7] was “inactive” in each case. Also, the Potency was 29.8 µM (active) in [3]; 29.8 µM (active) in test [5]; 23.7 µM (active) in [8]; 26.6 µM (active) in test [12]; 29.8 µM (active) in test [16].

Take `O=C1c2ccccc2C(=O)c2c(O)c(O)cc(O)c21`: the Potency in [17] was 10.9 µM (active). Besides, the Potency result in test [2], in test [3], in test [5], in [6], in test [8] and in test [9] was “inactive” throughout. In addition, the Potency entry in test [10], in test [11], in test [19], in test [12], in [20] and in test [13] was “inactive” each time. The Potency entry in [14], in test [15] and in test [16] was “inactive” each time.

The record behind these values is PubChem BioAssay (Tox21).
